From PubChem BioAssay
Where “and” joins values, the source holds several entries; their conditions need not be identical. Equal values may be shown once. Records with an inconclusive call do not appear. Calls of active or inactive are those of the source.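 The calls were made as follows, unless noted: active = normalized viability below 100% at a tested concentration; inactive = the rest.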

What was measured:
[1] = ovarian cancer cell viability with rucaparib, profiling panel, oncology-focused library, rucaparib conditional (AID 1508598); conditions: patient-derived ovarian cancer cells, CellTiter-Glo viability, 144 h, stronger effect = lower value
[2] = growth inhibition of DIPG glioma cells, dose response, cell-based, SU-DIPG-XVII, MIPE5.0, CellTiter-Glo, qHTS (AID 1347060; cut-off not given, nearly all actives have AC50 up to about 26 µM;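 as to AC50: cells exposed to compound for 48 hours before viability readout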); conditions: SU-DIPG-XVII viability, CellTiter-Glo ATP luminescence
[3] = growth inhibition of DIPG glioma cells, dose response, cell-based, SU-DIPG-XIII, MIPE4.0, CellTiter-Glo, qHTS (AID 1347061; cut-off not given, nearly all actives have AC50 up to about 37 µM;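 also: cells exposed to compound for 48 hours before readout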); conditions: SU-DIPG-XIII viability, CellTiter-Glo ATP luminescence
[4] = growth inhibition of DIPG glioma cells, dose response, cell-based, JHH-DIPG-1, MIPE4.0, CellTiter-Glo, qHTS (AID 1347062; cut-off not given, nearly all actives have AC50 up to about 27 µM;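 as to AC50: cells exposed to compound for two days before readout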); conditions: JHH-DIPG-1 viability, CellTiter-Glo ATP luminescence
[5] = growth inhibition of DIPG glioma cells, dose response, cell-based, SU-DIPG-IV, MIPE4.0, CellTiter-Glo, qHTS (AID 1347063; cut-off not given, nearly all actives have AC50 up to about 30 µM;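 also: compound exposure lasted 48 hours before the viability readout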); conditions: SU-DIPG-IV viability, CellTiter-Glo ATP luminescence
[6] = growth inhibition of DIPG glioma cells, dose response, cell-based, SU-DIPG-XIII, MIPE5.0, CellTiter-Glo, qHTS (AID 1347064; cut-off not given, nearly all actives have AC50 up to about 23 µM;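 as to AC50: cells exposed to compound for 48 hours before the viability read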); conditions: SU-DIPG-XIII viability, CellTiter-Glo ATP luminescence
[7] = viability loss in pontine glioma line – cell-based, SU-DIPG-XXV, MIPE5.0, CellTiter-Glo, qHTS, dose response (AID 1347065; cut-off not given, nearly all actives have AC50 up to about 26 µM;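 also: cells exposed to compound for 48 hours before ATP readout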); conditions: CellTiter-Glo ATP luminescence
[8] = JHH-DIPG-1 glioma cell viability, MIPE5.0 library, CellTiter-Glo luminescence, qHTS (AID 1347067; cut-off not given, nearly all actives have AC50 up to about 26 µM;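 also: cells exposed to compound for 48 hours before readout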); conditions: JHH-DIPG-1 glioma viability, CellTiter-Glo ATP luminescence
[9] = sensitizers of A549 cells to miR-34 induction, primary screen, imaging, A549 dox-inducible miR-34, nuclei and caspase counts (AID 1347080;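 active = compounds whose cell count with miR-34 switched on is under 0.7 times the count with it off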); conditions: A549 miR-34 inducible, Hoechst nuclei count, 48 h
[10] = survival rescue of mitochondrial mutant cells in low glucose, primary screen, MELAS cybrids, Rieske KO mouse fibroblasts, CellTiter-Glo (AID 1508586;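 active = mean z-score across replicates of 1.96 or higher in either the MELAS or the Rieske mutant cell line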;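 also: z relative to plate mean and SD of compound and empty wells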)
[11] = LFS_MB_P medulloblastoma growth inhibition, cell-based, chromothripsis tumors, cisplatin or BGB combos (AID 1671449; in the data active = inhibition above about 80%;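 also: cells exposed for 96 hours; 0% = vehicle DMSO and 100% = killing by high DMSO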); conditions: LFS_MB_P medulloblastoma cells
[12] = HDN33 neuroblastoma growth inhibition, cell-based, chromothripsis tumors, cisplatin or BGB combos (AID 1671450; in the data active = inhibition above about 80%;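 also: cells exposed to compound for four days; 0% = vehicle DMSO and 100% = cell killing by high DMSO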); conditions: HDN33 neuroblastoma cells, stronger effect = higher value
[13] = ICB984 medulloblastoma cell growth inhibition, synergistic combos for chromothripsis tumors, cisplatin or BGB combos (AID 1671451; call rule not given here;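 also: cells exposed for 96 hours before readout; 0% = vehicle DMSO and 100% = killing by high DMSO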); conditions: ICB984 medulloblastoma cells, drug combinations, stronger effect = higher value
[14] = HTB85 osteosarcoma cell growth inhibition, synergistic combos for chromothripsis tumors, BGB or cisplatin IC20 combos (AID 1671453; in the data active = inhibition above about 80%;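 also: cells exposed for 96 hours before readout; 0% = vehicle DMSO and 100% = high DMSO killing control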); conditions: HTB85 osteosarcoma cells, drug combinations, stronger effect = higher value
[15] = MDA-MB-436 breast carcinoma cell growth inhibition, synergistic combos for chromothripsis tumors, BGB or cisplatin combos (AID 1671458; call rule not given here;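 also: cells exposed for 96 hours; 0% = vehicle DMSO and 100% = killing by high DMSO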); conditions: MDA-MB-436 breast carcinoma growth inhibition, drug combinations, stronger effect = higher value
[16] = growth inhibition of BT084 medulloblastoma cells, cell-based, ICGC_MB145, cisplatin and BGB IC40 combos (AID 1671461; in the data active = inhibition above about 80%;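 also: cells exposed to drugs for 96 hours; 0% = vehicle DMSO and 100% = high DMSO full killing control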); conditions: drug combinations, stronger effect = higher value
[17] = growth inhibition of RCMB18 medulloblastoma cells, cell-based, cisplatin and BGB IC40 combos (AID 1671462; in the data active = inhibition above about 80%;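 also: cells exposed to compound for four days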); conditions: stronger effect = higher value
[18] = SU-DIPG-VI glioma cell viability, MIPE4.0 library, CellTiter-Glo luminescence, qHTS (AID 1347066; cut-off not given, nearly all actives have AC50 up to about 30 µM;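 also: cells exposed to compound for 48 hours before readout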); conditions: CellTiter-Glo ATP luminescence
[19] = SU-DIPG-XXV glioma cell viability, MIPE5.0 library, qHTS (AID 1347068; cut-off not given, nearly all actives have IC50 up to about 30 µM)
[20] = modifiers of HSF1 nuclear foci, imaging, Selleck Cancer Library (AID 1347162; in the data active = plate-normalised HSF1 focus index below about 0.46); conditions: human cells, at 10 µM; SSMD: measured here: HSF1 foci SSMD mean; cell count: measured here: cell number; plate-normalised HSF1 focus index: stronger effect = lower value
[21] = stronger effect = lower value, cell number ratio, induced over uninduced
[22] = measured here: relative caspase fold change +Dox/-Dox
[23] = measured here: total cells with miR-34 induction, stronger effect = lower value
[24] = measured here: total cells without miR-34 induction
[25] = MELAS cybrid survival, CellTiter-Glo 48 h, stronger effect = higher value
[26] = Rieske KO mouse fibroblast survival, CellTiter-Glo 72 h

CC(/C=C/C(=O)NO)=C\[C@@H](C)C(=O)c1ccc(N(C)C)cc1
viability ([1]; at 0.0781 µM, OCI-C5x cells, with rucaparib 10 µM, 100% = cells with rucaparib alone): 42.3% (active)
viability ([1]; at 0.0781 µM, OCI-C5x cells, without rucaparib): 17.8% (active)
viability ([1]; at 0.0781 µM, OCI-P5x cells, with rucaparib 20 µM, 100% = cells with rucaparib alone): 50.3% (active)
viability ([1]; at 0.0781 µM, OCI-P5x cells, without rucaparib): 51.8% (active)
viability ([1]; at 0.313 µM, OCI-C5x cells, with rucaparib 10 µM, 100% = cells with rucaparib alone): 8.25% (active)
viability ([1]; at 0.313 µM, OCI-C5x cells, without rucaparib): 6.7% (active)
viability ([1]; at 0.313 µM, OCI-P5x cells, with rucaparib 20 µM, 100% = cells with rucaparib alone): 13% (active)
viability ([1]; at 0.313 µM, OCI-P5x cells, without rucaparib): 12.1% (active)
viability ([1]; at 1.25 µM, OCI-C5x cells, with rucaparib 10 µM, 100% = cells with rucaparib alone): 4.57% (active)
viability ([1]; at 1.25 µM, OCI-C5x cells, without rucaparib): 4.64% (active)
viability ([1]; at 1.25 µM, OCI-P5x cells, with rucaparib 20 µM, 100% = cells with rucaparib alone): 2.76% (active)
viability ([1]; at 1.25 µM, OCI-P5x cells, without rucaparib): 2.28% (active)
viability ([1]; at 5 µM, OCI-C5x cells, with rucaparib 10 µM, 100% = cells with rucaparib alone): 5% (active)
viability ([1]; at 5 µM, OCI-C5x cells, without rucaparib): 4.88% (active)
viability ([1]; at 5 µM, OCI-P5x cells, with rucaparib 20 µM, 100% = cells with rucaparib alone): 0.994% (active)
viability ([1]; at 5 µM, OCI-P5x cells, without rucaparib): 1.21% (active)

O=C(CCCCCCNC(=O)c1cnc(N(c2ccccc2)c2ccccc2)nc1)NO
AC50 [2]: 7.42 µM (active)
AC50 [3]: 23.5 µM (active)
AC50 [4]: 7.43 µM (active)
AC50 [5]: 5.9 µM (active)
AC50 [6]: 4.17 µM (active)
AC50 [7]: 7.42 µM (active)
AC50 [8]: 8.33 µM (active)
fold change [9, 21]: 0.909 (inactive)
fold change [9, 22]: 0.469
cell count [9, 23]: 4500
cell count [9, 24]: 4950
z-score [10, 25]: -0.658 (inactive)
z-score [10, 26]: 0.218
inhibition ([11]; at 0.5 µM, stronger effect = higher value): -14.5% (inactive) and -5.58% (inactive)
inhibition ([11]; measured here: combination with BGB IC20, at 0.005 µM): -18.6% and -24.1%
inhibition ([11]; measured here: combination with BGB IC40, at 0.005 µM): -32.2% and -65.4%
inhibition ([11]; measured here: combination with BGB IC40, at 0.05 µM): -41.9% and -39.4%
inhibition ([11]; measured here: combination with cisplatin, at 0.5 µM, stronger effect = higher value): -7.65% and 15.8%
inhibition ([11]; measured here: combination with cisplatin, at 5 µM, stronger effect = higher value): 98.3% and 80%
inhibition ([12]; BGB combo, at 5 µM): 42.2% and -4.91%
inhibition ([12]; at 0.5 µM): -11.3% (inactive) and -31.5% (inactive)
inhibition ([12]; cisplatin combo, at 5 µM): 48.9% and 1.35%
inhibition ([12]; measured here: with BGB IC20 combination, at 0.5 µM): -15.6% and -44.2%
inhibition ([12]; measured here: with cisplatin IC20 combination, at 0.5 µM): -0.181% and -16.9%
inhibition ([12]; single agent, at 5 µM): 58.6% and 19.5%
inhibition ([13]; BGB IC20 combo, at 0.005 µM): -1.95% and -4.3%
inhibition ([13]; BGB IC40 combo, at 0.005 µM): -29.2% and -32%
inhibition ([13]; BGB IC40 combo, at 0.05 µM): 25.2% and 28%
inhibition ([13]; at 0.5 µM): -12.7% (inactive) and -20.3% (inactive)
inhibition ([13]; cisplatin combo, at 0.05 µM): 22.5% and 24.5%
inhibition ([13]; cisplatin combo, at 0.5 µM): -4.11% and -25.4%
inhibition ([13]; cisplatin combo, at 5 µM): -33% and -20%
inhibition ([13]; measured here: 5 uM single agent, at 5 µM): -20.1% and -35.8%
inhibition ([14]; at 0.5 µM): -4.93% (inactive) and -17.7% (inactive)
inhibition ([14]; measured here: with BGB IC20, at 0.5 µM): -15.5% and -21.9%
inhibition ([14]; measured here: with BGB IC20, at 5 µM): 46.8% and 4.12%
inhibition ([14]; measured here: with cisplatin IC20, at 0.5 µM): 14.2% and -10.7%
inhibition ([14]; measured here: with cisplatin IC20, at 5 µM): 38.8% and 48.3%
inhibition ([14]; single agent, at 5 µM): 42.9% and 23.4%
inhibition ([15]; at 0.5 µM): -21.3% (inactive) and -18.7% (inactive)
inhibition ([15]; measured here: BGB combination, at 0.5 µM): -26.1% and -14.4%
inhibition ([15]; measured here: BGB combination, at 5 µM): 12.3% and 1.72%
inhibition ([15]; measured here: cisplatin combination, at 0.5 µM): -29.8% and -32%
inhibition ([15]; measured here: cisplatin combination, at 5 µM): 9.34% and 4.42%
inhibition ([16]; at 0.5 µM): 0.96% (inactive) and 10.8% (inactive)
inhibition ([16]; cisplatin combination, at 0.5 µM): -4.86% and 4.91%
inhibition ([16]; cisplatin combination, at 5 µM): 90.9% and 41.3%
inhibition ([16]; measured here: BGB IC40 combination 0.05 uM, at 0.05 µM): -52.6% and -17.2%
inhibition ([16]; single agent, at 5 µM): 58% and 51.4%
inhibition ([17]; at 0.5 µM): -4.02% (inactive) and 5.89% (inactive)
inhibition ([17]; cisplatin combo, at 5 µM): 58% and 24.2%
inhibition ([17]; measured here: BGB IC40 combination, at 0.05 µM): -5.21% and -9.76%
inhibition ([17]; measured here: combination with cisplatin, at 0.5 µM): 7.09% and 6.01%
inhibition ([17]; single agent, at 5 µM): 36.2% and 26.2%

Cc1cncc2cccc(S(=O)(=O)N3CCCN(C(=O)CN)C[C@@H]3C)c12
outcome [2]: inactive
outcome [3]: inactive
outcome [4]: inactive
AC50 [5]: 0.372 µM (active)
outcome [6]: inactive
outcome [18]: inactive
outcome [8]: inactive

COc1ccc(CCN2CCN(CCCc3ccccc3)CC2)cc1OC
outcome [2]: inactive
outcome [3]: inactive
outcome [4]: inactive
outcome [5]: inactive
outcome [6]: inactive
outcome [18]: inactive
outcome [8]: inactive
outcome [19]: inactive
SSMD [20]: 3.93
cell count [20]: 6890
plate-normalised HSF1 focus index [20]: 1.24 (inactive)

Cc1ccc(C(=O)Nc2cccc(C(F)(F)F)c2)cc1Nc1nc(-c2cccnc2)nc2c1cnn2C
AC50 [2]: 16.6 µM (active)
outcome [3]: inactive
AC50 [4]: 18.7 µM (active)
AC50 [5]: 16.6 µM (active)
AC50 [6]: 18.6 µM (active)
AC50 [18]: 23.5 µM (active)
AC50 [8]: 20.9 µM (active)
outcome [19]: inactive
fold change [9, 21]: 1.02 (inactive)
fold change [9, 22]: 1.01
cell count [9, 23]: 4020
cell count [9, 24]: 3950
z-score [10, 25]: -0.539
z-score [10, 26]: 2.14

c1cc(OCCN2CCCCC2)cc(-c2n[nH]c3ccc(-c4ncn[nH]4)cc23)c1
outcome [2]: inactive
outcome [3]: inactive
outcome [4]: inactive
outcome [5]: inactive
outcome [6]: inactive
outcome [18]: inactive
outcome [8]: inactive
outcome [19]: inactive
